TDP1 cell noCPT: qHTS for Inhibitors of human tyrosyl-DNA phosphodiesterase 1 (TDP1): qHTS in cells in absence of CPT; DT40 Tdp1-/- hTDP1 cells, no CPT, ATP luminescence, 48 h; Potency, µM (top dose mostly 46.2 µM), without a hit: at the top dose activity change, negative = growth inhibition, most hits filed as inhibitors; hit rate 15% among 420,000; AID 686978, 2013; note: % is set by controls: 0 for no effect and ±100 for the full control effect; nearly all actives have a fitted effect of over 55% in size
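Readout: luminescence from CellTiter-Glo after 30 min in the dark at RT. Cells: DT40 Tdp1-/- with stable hTDP1, 400/well. Exposure: compounds alone, ≥48 hr, 37 °C.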
DT40 TDP1 CPT: qHTS for Inhibitors of human tyrosyl-DNA phosphodiesterase 1 (TDP1): qHTS in cells in presence of CPT; chicken DT40 Tdp1-/-;hTDP1 cells + 20 nM CPT, ATP luminescence, 48 h; Potency, µM (series often up to 46.2 µM), for the others: at the top dose activity change, negative = growth inhibition, usual class: inhibitors; hit rate 12% among 420,000; note: % is set by controls: 0 for no effect and ±100 for the full control effect; nearly all actives have a fitted effect of over 55% in size
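Chicken DT40 Tdp1-/- cells stably complemented with human TDP1 were seeded at 400 cells/well in medium containing 20 nM camptothecin, exposed to pin-transferred compounds, and grown at 37 °C for at least 48 hr. Viability was read as ATP luminescence.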
ATXN viability: Viability Counterscreen for Primary qHTS for Inhibitors of ATXN expression; S2 cells (HEK-293 line with an ATXN2-luciferase reporter) viability, CellTiter-Fluor protease fluorescence, 24 h; Potency, µM (top dose mostly 56.7 µM), usual class: cytotoxic; hit rate 0.49% among 400,000; AID 651635, 2014; note: nearly all actives have a fitted effect of over 40% in size
ATXN2 expr inh: Primary qHTS for Inhibitors of ATXN expression | Potency, µM (doses to about 57 µM), for the others: top-dose activity change, negative = inhibition, actives largely listed as inhibitors | HEK-293 ATXN2-luciferase reporter, luminescence, 24 h | hit rate 0.72% among 360,000; note: % is set by controls: 0 for no effect and ±100 for the full control effect; nearly all actives have a fitted effect of over 55% in size
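qHTS (up to 57 uM final) was run with 24 h compound exposure of reporter cells at 37 °C. Each well was multiplexed: SteadyGlo luminescence measured ATXN2-luciferase expression after a fluorogenic Gly-Phe-AFC viability readout (25 uM final).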
TGFb inhibitor: qHTS for Inhibitors of TGF-b; HepG2 CAGA-GFP TGF-b/SMAD3 reporter, GFP fluorescence, 18 h; TGF-beta stimulated, 500 pg/mL final; Potency, µM (titrated, usually from 46.1 µM), inactives show top-dose activity, negative = inhibition, hits mostly inhibitors; hit rate 1.2% among 410,000; AID 588855, 2011; note: % is set by controls: 0 for no effect and ±100 for the full control effect; nearly all actives have a fitted effect of over 65% in size
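Per well, imaged GFP fluorescence of HEPG2 CAGA-GFP cells gives the signal; cells get compound, then TGF-beta (500 pg/mL final), 18 h at 37 degrees C; %Activity versus -TGF-beta and +DMSO controls.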
HepG2 tox: qHTS for Inhibitors of TGF-b: Cytotox Counterscreen. HepG2 CAGA-GFP viability, ATP luminescence, 18 h. Potency, µM (highest dose often 46.1 µM), inactives show at the highest dose activity change, negative = cytotoxicity, hits mostly cytotoxic. hit rate 0.76% among 410,000
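CellTiter-Glo luminescence gave cytotoxicity after 18 hours at 37 degrees C. The cells were HepG2 CAGA-GFP in 1% FBS DMEM, stimulated with 500 pg/mL TGF-beta after compound addition. %Activity was normalised to no-cell wells (complete cell-killing) and DMSO (no toxicity), and curves were fitted and classified.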
Active calls of the source: *; i = inactive; ? = inconclusive; nt = not tested or not shown. An excerpt weighted towards active compounds, which were near 17% of everything screened. Calls come from the whole dose curve; as a rule, active = well fitted curve in the direction sought with a large enough effect; inconclusive = small, poorly fitted or top-dose-only effect, or another doubt; inactive = no such curve, though single readings can be large; an effect the other way counts as inactive or inconclusive. Potency is the fitted concentration of half-maximal effect.

SMILES | TDP1 cell noCPT | DT40 TDP1 CPT | ATXN viability | ATXN2 expr inh | TGFb inhibitor | HepG2 tox
CCOC(=O)c1ccccc1NC(=O)Cn1c(=O)n(CCCC(=O)NCc2ccc3c(c2)OCO3)c(=O)c2ccccc21 | -23% | -20% | i | 14% | -12% | 12%
CN1/C(=C\C(=O)COc2ccc3c(c2)OCO3)C(C)(C)c2ccccc21 | 8.2µM* | 8.2µM* | i | -10% | ? | -3%
CCC(=O)N1c2ccccc2[C@@H](N(C(C)=O)c2ccccc2)C[C@H]1C | -24% | -24% | i | 84% | 1% | 0%
Cc1cc(N2CCOCC2)n2nc(-c3cccc(F)c3)cc2n1 | -9% | -21% | i | -23% | -3% | -14%
CCN1CCN(C(=O)c2cc3c(=O)n(C)c4ccccc4c3n2C)CC1 | -9% | 6% | i | -5% | 3% | -13%
CN1CCN(C(=O)C(=O)c2cn(CC(=O)N3CCOCC3)c3ccccc23)CC1 | -23% | -2% | i | nt | 1% | -1%
O=C(Cn1cnc2ccccc2c1=O)NCc1cccs1 | -6% | 15% | i | 11% | -2% | -5%
CC(C)COC(=O)c1cccc2c1-c1ccccc1/C2=N\O | -19% | -15% | ? | 4% | 14µM* | -100%
COc1ccc(C)c2sc(N(Cc3cccnc3)C(=O)c3cccs3)nc12 | ? | ? | nt | nt | ? | -33%
O=C(CCS(=O)(=O)c1ccccc1)N(Cc1cccnc1)c1nc2ccc(F)cc2s1 | 5.8µM* | 3.3µM* | nt | nt | ? | -21%
CN(C)c1oc(/C=C/c2cccs2)nc1S(=O)(=O)c1ccccc1 | -17% | -8% | i | 1% | ? | -20%
Cc1ccc(-n2c(-c3ccc(Br)cc3)nc3c(cnn3-c3ccccc3)c2=O)cc1 | 21µM* | ? | i | 10% | ? | 1%
CCOc1cc(C#N)c(NC(=O)c2ccco2)cc1OCC | 6.5µM* | 12µM* | ? | -22% | 2% | -15%
CC(Oc1ccccc1F)c1nnc(SCC(=O)Nc2ccc(N3CCOCC3)cc2)o1 (centres undefined) | 8% | 2% | ? | 5% | -4% | -3%
CC1(C)Cc2c(c(N3CCOCC3)nc3sc4c(NCCN)ncnc4c23)CO1 | ? | ? | i | -27% | -11% | -11%
CCn1c(C)nc2cc(C(=O)NNC(=S)NC(=O)c3ccc(OC)cc3)ccc21 | ? | ? | i | -13% | -18% | -29%
CC(C)=CCC[C@H](C)C[C@@H]1Cc2[nH]c(=S)[nH]c(=O)c2[C@@H](c2ccc(F)cc2)O1 | 26µM* | ? | nt | ? | nt | nt
CCn1c(NC(=O)Nc2ccccc2OC)nc2ccccc21 | ? | -7% | i | -3% | -6% | -1%
CCCn1c(N)c(C(=O)CN(C)CC(=O)Nc2ccccc2C(F)(F)F)c(=O)[nH]c1=O | 21µM* | 15µM* | i | nt | ? | -29%
CC(=O)c1cccc(NC(=O)C2CCCN(S(=O)(=O)c3cccc4cccnc34)C2)c1 (centres undefined) | ? | 21µM* | ? | ? | -24% | -34%
Cc1ccc(S(=O)(=O)N2CCN(c3nc(C(C)C)c4c(c3C#N)CC(C)(C)OC4)CC2)cc1 | 16µM* | 16µM* | i | -10% | 3% | -8%

Screens (PubChem BioAssay)
